Sm TGR inh – S. mansoni TGR enzyme inhibition; purified TGR, DTNB reduction, TNB absorbance 405 nm; Potency, µM (titrated, usually from 114 µM), for inactives: top-dose activity change, negative = inhibition, usual class: inhibitors; 360,000 compounds, 3% hits; active means well fitted inhibition curve with a large enough effect; inconclusive means small, poorly fitted or top-dose-only effect; inactive means no such curve, though single readings can be large or run the other way; further: potency means the concentration at half of the fitted maximal effect; on the % scale 0 is the no-effect control and ±100 the full control effect; nearly all actives have a fitted effect of over 60% in size
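Kinetic colorimetric format: TGR-catalysed, NADPH-driven DTNB reduction monitored via TNB absorbance. Enzyme dispensed at 20 nM; compound exposure 15 min at room temperature before reaction start.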
FMDV antiviral – blocks foot and mouth disease virus; 410,000 compounds, 1.2% hits; AID 1159524; Potency, µM (top dose mostly 57.9 µM), inactives show at the highest dose activity change, negative = inhibition, hits mostly inhibitors; FMDV antiviral cell-based qHTS; calls by dose curve; tested in HEK293T cells; further: read-out not given here; potency means the concentration at half of the fitted maximal effect; on the % scale 0 is the no-effect control and ±100 the full control effect; nearly all actives have a fitted effect of over 45% in size
Shiga toxin inh – Shiga toxin inhibition; inhibition, % at 38.7 µM; Vero cells, Shiga toxin protein synthesis inhibition reporter; AID 2315; 290,000 compounds, 9.2% hits; in the data active means inhibition mostly above about 28%, no sharp cut-off; inactive means mostly below about 43%; further: 0% is about no effect
CHX counter – counter-screen hit for Shiga toxin inhibitors, cycloheximide | cell reporter, cycloheximide protein synthesis inhibition counterscreen | max response, % | 300,000 compounds, 12% hits | AID 2314; in the data active means max response mostly above about 13%, no sharp cut-off; inactive means mostly below about 14%; further: read at 38.3 µM for the half of the compounds with a filed dose; 0% is about no effect
* marks the source's active call; other numbers are inactive results; ? = inconclusive; . = no result shown. Compounds with a hit are over-represented: about 12% of the library has one in this group of screens.

SMILES	Sm TGR inh	FMDV antiviral	Shiga toxin inh	CHX counter
COc1ccc(-n2cccc2/C=C/[N+](=O)[O-])cc1	25µM*	28µM*	-20	-8
CC(=O)c1cc2c(cc1NC(=O)c1cnn(-c3ccc(C)cc3)c1-n1cccc1)OCO2	-7%	-11%	.	.
Cc1ccc(NC(=O)c2c(NC(=O)C(F)(F)F)sc3c2CCCCC3)cc1	-6%	?	.	.
O=C(Nc1ccc2nn(-c3ccccc3)nc2c1)c1ccc(-c2cccc(Cl)c2)o1	8.9µM*	-11%	.	.
O=C(/C=C/c1ccc(F)cc1)NC(=S)N1CCN(c2ccccn2)CC1	5%	20%	98*	43*
COc1ccc(CN2CCCC(c3nc(-c4ccncc4)ncc3-c3ccccc3C)C2)c(OC)c1 (stereo not given)	.	-8%	.	.
O=C(CCCN1C(=O)/C(=C/c2ccco2)SC1=S)Nc1cccc(C(=O)O)c1	-6%	2%	-6	-3
COc1ccc(C=C(C(=O)c2ccccc2)C(=O)c2ccccc2)cc1	.	6%	.	.
Cc1cc(C)cc(NC(=O)c2cc(S(=O)(=O)N3CCOCC3)cn2C)c1	4%	-12%	.	.
Cc1ccc(NC2=C(Cl)C(=O)OC2NC(=O)c2ccccc2)cc1 (stereo not given)	-8%	-25%	11	-6
CCOC(=O)c1c(NC(=S)Nc2ccc(OCC)cc2)sc2c1CCN(C)C2	-34%	21%	36	18*
O=C(N/N=C/c1c(O)ccc2ccccc12)c1ccc(Br)o1	-2%	55%	-2	18*
COc1cccc(NC(=O)Cn2c(=O)n(CCCCC(=O)NCc3ccc4c(c3)OCO4)c(=O)c3ccccc32)c1	5%	-6%	.	.
Cc1[nH]n(-c2nc(-c3ccc(Cl)cc3)cs2)c(=O)c1N=Nc1ccc(O)cc1	-3%	7.9µM*	23	8
O=C(NCc1ccco1)/C(=C\c1ccc(F)cc1)NC(=O)c1ccco1	32µM*	-8%	-7	-2
Cc1ccc2c(c1)C(c1ccc(F)cc1)N(C(=O)C(C)C)CC(=O)N2 (stereo not given)	3%	8.9µM*	.	.
Cc1nc2nc(SCC(=O)N(C)Cc3ccccc3)nn2c(C)c1Cc1ccccc1Cl	5%	0%	.	.
O=C(c1ccc(F)cc1)c1cc2ccccc2o1	-5%	45%	41*	26*
Cc1cc(Cl)ccc1OCC(=O)Nn1c(C)ccc1C	-32%	-25%	-6	-1
COc1ccc2nc3oc(C(=O)N(C)c4ccc(Cl)cc4)cc3cc2c1	2%	-19%	.	.
Cc1ccc(/C([O-])=C(/C(=S)NCc2ccco2)[n+]2ccccc2)cc1	?	.	-12	-1
COc1ccc(-c2cc3ccccc3cn2)cc1	-23%	-2%	.	.
Cc1cc(C)cc(NC(=O)C2C3C=CC(O3)C2C(=O)O)c1 (stereo not given)	-34%	28%	-7	-3
N#C/C(=C\c1ccccn1)c1nc2ccccc2s1	?	28%	57*	35*
CC(c1ccccc1)N1C(=O)CC(Sc2ncccc2C(=O)O)C1=O (stereo not given)	35µM*	.	4	8
SMILES	Sm TGR inh	FMDV antiviral	Shiga toxin inh	CHX counter
Cc1ccc2nc(N)nnc2c1	.	11%	.	.
Cc1ccccc1-c1noc(-c2cccs2)n1	-8%	33%	87*	55*
C=CCn1c(SCc2nc3ccccc3nc2C)nnc1-c1ccoc1C	45µM*	-22%	-11	6
CC(=O)Oc1ccc(-c2csnn2)cc1	8%	-13%	-15	-4
CN(C)c1ccc(CNc2nc3ccccc3n2C)cc1	.	37%	.	.
Cc1ccsc1/C=N/N=C1\C(=O)Nc2ccccc21	0%	30%	49*	40*
COc1ccc(C(=O)Nc2cnc3ccccn3c2=O)cc1	-11%	57%	97*	46*
Cc1ccc(C)c(N2CCN(C(=O)C(C)n3c(C)c4cnn(-c5ccccc5)c(=O)c4c3C)CC2)c1 (stereo not given)	3%	0%	.	.
Cc1cc(C(=O)CN2C(=O)C(=O)N(Cc3ccco3)C2=O)c(C)n1CCc1ccccc1	3%	-12%	.	.
CCOCCCn1c(=N)c(C(=O)NC2CCCC2)cc2c(=O)n3cccc(C)c3nc21	0%	-15%	.	.

Compound activity (PubChem BioAssay)
